Laboratory results published in PubChem BioAssay (NCATS).
Inconclusive results are not listed. Calls of active or inactive are those of the source. Unless noted, calls follow the shape of the dose curve; as a rule, active = well fitted curve in the direction sought with a large enough effect; inconclusive = small, poorly fitted or top-dose-only effect, or another doubt; inactive = no such curve, though single readings can be large; an effect the other way counts as inactive or inconclusive.

How the values were obtained:
[1] = qHTS Assay for Identifying Gametocytocidal Compounds (AID 743244);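 also: % is scaled to controls: 0 for no effect and ±100 for the full control effect; actives lower the fluorescent signal which means gametocytes are killed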; conditions: P. falciparum 3D7 stage III-V gametocytes, alamarBlue, 72 h; max response: hits give low values
Outline: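 P. falciparum 3D7 stage III–V gametocytes (20,000 cells/well) were exposed to compounds for 72 h at 37 °C, 5% CO2. AlamarBlue was then added for 24 h; decreased resorufin fluorescence (Ex 525/Em 598 nm) indicated loss of viability.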

[2] = Natriuretic polypeptide receptor (hNpr1) antagonism - Pilot counterscreen GloSensor control cell line (AID 1347045; calls by dose curve; also: series mostly up to about 38 µM; % is scaled to controls: 0 for no effect and ±100 for the full control effect)
Outline: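 Luminescence was read before and 20 min after adding 50 uM SNP, which stimulates soluble guanylyl cyclase. The HEK293 cells expressing the GloSensor cGMP sensor had been preloaded with 2% reagent for 2 h and treated with compound.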

[3] = NS1 protein of Zika virus - qHTS assay to identify small molecule inhibitors in human HEK 293 cells (AID 1347053);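 also: series mostly up to about 46 µM; plate controls were infected untreated cells for no effect and uninfected cells for full effect; nearly all actives have a fitted effect of over 55% in size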
Outline: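 HEK 293 cells, seeded 20 h at 37 C, were pretreated with compound 1 h, then infected with ZIKV MR766 (MOI = 0.5) for 24 h. NS1 was read by TR-FRET with two anti-NS1 antibodies, normalized to uninfected and infected wells.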

[4] = target: T1, Tyrosine-protein phosphatase non-receptor type substrate 1 (Homo sapiens) + Leukocyte surface antigen CD47 (Homo sapiens) (UniProt P78324+Q08722); test: CD47-SIRPalpha protein protein interaction - LANCE assay qHTS validation (AID 1347057; active = well fitted curve in the direction sought with a large enough effect in the signal ratio, with a control signal flat, not every such curve was filed as active; the % refers to the signal ratio; also: series mostly up to about 38 µM; 0% is about no effect)
T1 sequence (P78324 whole entry, looked up): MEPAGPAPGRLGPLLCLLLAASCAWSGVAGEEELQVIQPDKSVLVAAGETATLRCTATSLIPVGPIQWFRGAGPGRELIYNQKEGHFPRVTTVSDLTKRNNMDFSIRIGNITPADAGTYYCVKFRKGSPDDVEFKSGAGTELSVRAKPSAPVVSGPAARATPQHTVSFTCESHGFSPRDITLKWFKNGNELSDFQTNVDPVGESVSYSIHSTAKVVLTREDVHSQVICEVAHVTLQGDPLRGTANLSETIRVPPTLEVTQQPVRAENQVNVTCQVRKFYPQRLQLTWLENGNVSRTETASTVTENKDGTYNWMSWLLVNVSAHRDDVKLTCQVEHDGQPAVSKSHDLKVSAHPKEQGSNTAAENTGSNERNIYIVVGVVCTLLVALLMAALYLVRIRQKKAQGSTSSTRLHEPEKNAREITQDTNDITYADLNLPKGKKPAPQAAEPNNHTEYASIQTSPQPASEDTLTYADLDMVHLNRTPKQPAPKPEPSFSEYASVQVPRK
T1 sequence (Q08722 whole entry, looked up): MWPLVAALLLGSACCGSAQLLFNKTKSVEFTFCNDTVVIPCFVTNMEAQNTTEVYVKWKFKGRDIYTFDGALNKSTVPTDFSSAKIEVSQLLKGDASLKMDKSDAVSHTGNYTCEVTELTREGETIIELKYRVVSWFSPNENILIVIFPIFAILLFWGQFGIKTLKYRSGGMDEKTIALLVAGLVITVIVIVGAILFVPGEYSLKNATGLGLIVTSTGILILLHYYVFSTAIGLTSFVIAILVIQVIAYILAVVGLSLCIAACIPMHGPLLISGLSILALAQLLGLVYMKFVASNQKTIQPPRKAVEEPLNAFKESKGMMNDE
Outline: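 First, His-tagged CD47 and Eu-labelled anti-His antibody met the compound for 30 min; next, site-specifically biotinylated SIRPalpha was added for 30 min; finally streptavidin-APC was added before reading the TR-FRET ratio.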

[5] = target: T1, Tyrosine-protein phosphatase non-receptor type substrate 1 (Homo sapiens) + Leukocyte surface antigen CD47 (Homo sapiens); test: CD47-SIRPalpha protein protein interaction - HTRF assay qHTS validation (AID 1347058; active = well fitted curve in the direction sought with a large enough effect in the signal ratio, not every such curve was filed as active; the % refers to the signal ratio;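 also: recombinant soluble extracellular CD47 with His tag and biotinylated SIRPalpha domains; series mostly up to about 38 µM; 0% is about no effect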)
Outline: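 TR-FRET read (Ch1/Ch2 ratio) of soluble extracellular CD47 and Avi-biotinylated SIRPalpha domains in PBS pH 7.4 with 0.05% IGEPAL; 7-point compound titration. Sequential 30 min room-temperature steps; non-biotinylated SIRPalpha as control inhibitor.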

[6] = target: T1, Tyrosine-protein phosphatase non-receptor type substrate 1 (Homo sapiens) + Leukocyte surface antigen CD47 (Homo sapiens); test: CD47-SIRPalpha protein protein interaction - Alpha assay qHTS validation (AID 1347059);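 also: bead proximity luminescence from CD47 binding SIRPalpha after compound preincubation with SIRPalpha; % is scaled to controls: 0 for no effect and ±100 for the full control effect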
Outline: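 Binding is measured by AlphaScreen proximity: Ni-NTA acceptor beads capture His-CD47, streptavidin donor beads capture biotin-SIRPalpha. Each of three additions (SIRPalpha with compound, CD47, beads) incubates 30 min at room temperature protected from light.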

[7] = target: Parathyroid hormone/parathyroid hormone-related peptide receptor (Homo sapiens) (UniProt Q03431); test: qHTS for PTHR1 Agonists: Optimization Screen against the NCGC LOPAC library (AID 1347079);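 also: GloSensor cAMP luminescence in HEK-293 GP2 cells expressing human PTHR1 with IBMX; 0% is about no effect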
Parathyroid hormone/parathyroid hormone-related peptide receptor (Homo sapiens), sequence (Q03431 whole entry, looked up): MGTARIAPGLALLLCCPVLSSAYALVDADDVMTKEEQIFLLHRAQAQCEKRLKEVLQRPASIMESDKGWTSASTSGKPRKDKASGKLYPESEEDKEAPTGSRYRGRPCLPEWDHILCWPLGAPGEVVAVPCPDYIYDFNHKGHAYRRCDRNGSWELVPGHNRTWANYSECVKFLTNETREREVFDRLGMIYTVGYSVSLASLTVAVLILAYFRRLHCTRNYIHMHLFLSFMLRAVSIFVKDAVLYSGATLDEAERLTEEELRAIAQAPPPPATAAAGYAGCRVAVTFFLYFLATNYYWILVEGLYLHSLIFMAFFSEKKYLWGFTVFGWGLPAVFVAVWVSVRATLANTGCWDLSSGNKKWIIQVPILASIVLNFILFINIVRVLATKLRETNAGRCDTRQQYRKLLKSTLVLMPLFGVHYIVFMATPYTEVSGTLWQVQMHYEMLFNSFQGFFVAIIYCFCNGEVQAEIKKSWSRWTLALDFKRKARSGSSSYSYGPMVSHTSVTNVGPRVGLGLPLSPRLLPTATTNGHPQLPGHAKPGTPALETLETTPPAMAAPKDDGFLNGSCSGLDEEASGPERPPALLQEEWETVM
Outline: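 Agonist readout: GloSensor cAMP luminescence, read after 15 min at room temperature. HEK-293-derived GP2 line carries PTHR1; compounds tested as a titration for 1 hr at 37C in presence of IBMX. M-PTH (1-15) served as control.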

[8] = system: Zika virus NS2B-NS3 protease; test: Primary screen GU AMC qHTS for Zika virus inhibitors (AID 1347154);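 also: 0% = no-inhibitor control and -100% = no-enzyme control; nearly all actives have a fitted effect of over 70% in size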
Outline: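 Fluorogenic AMC-substrate cleavage by noncovalent NS2B-NS3 protease complex (25 nM, pH 8.0 Tris buffer with Tween 20) followed for 15 minutes at room temperature (~20% conversion). Percent inhibition from ex340/em450 signal change, fitted by 4-parameter Hill equation.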

[9] = qHTS to identify inhibitors of the type 1 interferon - major histocompatibility complex class I in skeletal muscle: primary screen against the NCATS LOPAC collection (AID 1347405);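 also: lytic HiBiT luminescence reporting HLA-B protein level; % is scaled to controls: 0 for no effect and ±100 for the full control effect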
Outline: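 Luminescence from HiBiT fused to endogenous HLA-B in CRISPR-engineered human myoblasts served as the read-out. Cells received 4.0 ng/ml IFN-beta plus compound (seven concentrations, 1:4.3 steps, highest 46 uM final) for 24 hrs before lytic detection.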

[10] = qHTS for inhibitors of adenylyl cyclases using a fission yeast platform: a pilot screen against the NCATS LOPAC library (AID 1347410);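 also: plate controls were DMSO vehicle for no effect and DPI positive control for full effect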
Outline: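 Inhibition of GNAS-stimulated AC9 activity in S. pombe was inferred from derepression of a PKA-repressed fbp1-GFP reporter, measured as cytometric fluorescence after 18 h at 30C with compounds at up to 57 µM.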

[11] = Validation qHTS assay for inhibitors of Activation Induced Cytidine Deaminase (AID): UDG Counterscreen signal (AID 1347427); also: 0% is about no effect
Outline: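 Counterscreen read of UDG activity (2 U/mL, 4/3x) in the FRET deamination format with AID (1 uM, 4/3x), DJC20/DJC23 substrates (250 nM, 4x), 4 h at room temperature. NaOH stop, fluorescence at 560 ex/665 em.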

[12] = target: Single-stranded DNA cytosine deaminase (Homo sapiens) (UniProt Q9GZX7); test: Validation qHTS assay for inhibitors of Activation Induced Cytidine Deaminase (AID): AID signal (AID 1347429); also: % is scaled to controls: 0 for no effect and ±100 for the full control effect
Single-stranded DNA cytosine deaminase (Homo sapiens), sequence (Q9GZX7 whole entry, looked up): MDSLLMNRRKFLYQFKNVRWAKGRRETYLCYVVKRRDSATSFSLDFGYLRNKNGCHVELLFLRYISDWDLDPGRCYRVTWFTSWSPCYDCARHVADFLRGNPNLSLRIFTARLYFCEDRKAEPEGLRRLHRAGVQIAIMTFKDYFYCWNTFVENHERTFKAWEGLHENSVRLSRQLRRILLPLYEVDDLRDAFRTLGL
Outline: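 Fluorescence at 540 nm excitation and 590 nm emission reports ssDNA cytosine deamination by AID, with UDG in the same well. Compound-treated reactions ran 4 hr at room temperature with DJC20/DJC23 substrate, followed by 30 min NaOH treatment.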

[13] = Primary qHTS for inhibitors of La Crosse Virus (LACV) - induced cell death in SH-SY5Y cells (AID 1508616);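 also: top concentration of the series differs between compounds; 0% = infected DMSO wells and 100% = uninfected DMSO wells; higher means more rescue of cells from virus-induced death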
Outline: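 Protection against LACV-induced cell death is scored in SH-SY5Y cells exposed to compounds and virus (0.01 MOI) for 6 days. Data normalized to virus-infected DMSO wells and virus-free DMSO wells.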

[14] = target: Calcium and integrin-binding protein 1 (Homo sapiens) (UniProt Q99828); test: Validation qHTS for Identification of Calcium Integrin Binding protein 1 (CIB1) Competitor (AID 1508618); also: % is scaled to controls: 0 for no effect and ±100 for the full control effect
Calcium and integrin-binding protein 1 (Homo sapiens), sequence (Q99828 whole entry, looked up): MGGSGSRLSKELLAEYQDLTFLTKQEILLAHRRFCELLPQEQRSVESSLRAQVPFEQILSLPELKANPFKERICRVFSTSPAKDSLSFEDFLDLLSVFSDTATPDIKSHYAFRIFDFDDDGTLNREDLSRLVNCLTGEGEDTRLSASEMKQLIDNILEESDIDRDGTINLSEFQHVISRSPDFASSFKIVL
Outline: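 CIB1-GST (1 uM final) in 5 mM HEPES pH 7.4, 125 mM NaCl, 5 mM CaCl2, 0.01% Tween20 was preincubated 15 min at room temperature with compound (up to 114 uM), then FITC-alphaIIb peptide (100 nM) added for 15 min; fluorescence polarization read.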

[15] = Primary qHTS for small molecule stabilizers of the endoplasmic reticulum resident proteome: Secreted ER Calcium Modulated Protein (SERCaMP) assay (AID 1508630); also: % is scaled to controls: 0 for no effect and ±100 for the full control effect
Outline: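 GLuc-SERCaMP-expressing SH-SY5Y cells, pretreated 16 h with compound, are challenged with thapsigargin to empty ER calcium stores; after 4 h, coelenterazine is added directly to the medium and luminescence is imaged.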

[16] = target: N-terminal Xaa-Pro-Lys N-methyltransferase 1 (Homo sapiens) (UniProt Q9BV86); test: Confirmatory qHTS for Inhibitors of N-terminal methyltransferase 1 (NTMT1): MTaseGlo Assay (AID 1645874); also: potency is read from the fitted curve at half-maximal effect; nearly all actives have a fitted effect of over 65% in size
N-terminal Xaa-Pro-Lys N-methyltransferase 1 (Homo sapiens), sequence (Q9BV86 whole entry, looked up): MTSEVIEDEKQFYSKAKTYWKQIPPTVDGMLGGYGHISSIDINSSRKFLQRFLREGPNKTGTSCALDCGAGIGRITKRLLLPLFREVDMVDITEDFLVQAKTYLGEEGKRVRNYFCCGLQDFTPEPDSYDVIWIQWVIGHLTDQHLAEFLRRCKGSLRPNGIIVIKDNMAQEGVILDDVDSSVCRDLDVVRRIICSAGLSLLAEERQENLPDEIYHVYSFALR
Outline: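 Luminescent MTase-Glo read-out of SAH. 125 nM NTMT1, 100 uM SAM, 1 uM SPKRIA substrate, 30 min RT reaction after 15 min compound preincubation. Normalized to no-enzyme and DMSO controls; Hill fit.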

[17] = target: Metallo-beta-lactamase type 2 (Klebsiella pneumoniae) (UniProt C7C422); test: qHTS to identify inhibitors of the New Delhi Metallo-beta-lactamase (NDM): assay validation screen against the NCATS LOPAC Collection (AID 1794843)
Metallo-beta-lactamase type 2 (Klebsiella pneumoniae), sequence (C7C422 whole entry, looked up): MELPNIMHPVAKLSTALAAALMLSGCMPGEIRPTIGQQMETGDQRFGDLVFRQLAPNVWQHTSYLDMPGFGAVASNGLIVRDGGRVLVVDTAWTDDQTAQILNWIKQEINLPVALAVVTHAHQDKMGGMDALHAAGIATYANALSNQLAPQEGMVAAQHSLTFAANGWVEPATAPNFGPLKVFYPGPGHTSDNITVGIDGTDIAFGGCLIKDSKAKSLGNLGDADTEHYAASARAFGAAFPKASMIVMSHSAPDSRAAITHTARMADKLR
Outline: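 NDM-1 at 2 nM final in 50 mM HEPES pH 7.0 with 1 uM ZnSO4 and 0.01% Tween20 was preincubated with library compounds in DMSO. Nitrocefin (50 uM stock) was then added, and absorbance at 485 nm was read at the kinetic plateau.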

[18] = target: Glutathione peroxidase 1 (Homo sapiens) (UniProt P07203); test: Primary qHTS Assay for Inhibitors of Recombinant Selenoprotein Glutathione Peroxidase 1 (GPX1) (AID 1845191); also: nearly all actives have a fitted effect of over 65% in size
Glutathione peroxidase 1 (Homo sapiens), sequence (P07203 whole entry, looked up): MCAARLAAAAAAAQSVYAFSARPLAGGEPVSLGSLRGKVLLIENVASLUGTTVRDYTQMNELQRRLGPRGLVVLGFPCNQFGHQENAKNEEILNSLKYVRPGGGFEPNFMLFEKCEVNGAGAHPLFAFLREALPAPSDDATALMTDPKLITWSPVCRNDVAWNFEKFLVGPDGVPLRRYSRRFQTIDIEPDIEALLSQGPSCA
Outline: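 10 nM GPX1 + cpd, 30 min RT; start w/ 1 mM GSH, 0.5 mM cumene hydroperoxide, 0.5 mM NADPH, 100 nM GR, 0.01% BSA; buffer 50 mM Tris-HCl pH 7.5, 2 mM EDTA, 150 mM NaCl; Fl 340/450, 0 & 15 min.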

[19] = target: Phospholipid hydroperoxide glutathione peroxidase GPX4 (Homo sapiens) (UniProt P36969); test: Primary qHTS Assay for Inhibitors of Recombinant Selenoprotein Glutathione Peroxidase 4 (GPX4) (AID 1845192); conditions: outcome: dose series up to 50 µM unless noted; also: nearly all actives have a fitted effect of over 65% in size
Phospholipid hydroperoxide glutathione peroxidase GPX4 (Homo sapiens), sequence (P36969 whole entry, looked up): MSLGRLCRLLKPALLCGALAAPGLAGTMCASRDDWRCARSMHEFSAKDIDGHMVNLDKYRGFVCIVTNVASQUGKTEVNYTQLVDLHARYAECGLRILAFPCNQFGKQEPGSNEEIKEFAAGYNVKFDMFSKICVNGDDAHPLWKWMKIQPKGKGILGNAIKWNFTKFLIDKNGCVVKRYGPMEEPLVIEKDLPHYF
Outline: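 NADPH consumption, followed by fluorescence at 340/450 nm between 0 and 15 min, reports GPX4 activity via coupled glutathione reductase (100 nM). Enzyme 200 nM was pre-exposed to compound 30 min; 0.5 mM cumene hydroperoxide and 1 mM GSH served as substrates.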

Cc1cccc(/C=C/c2ccccc2)n1
inactive: max response [1] 6.48% | Potency [2] | outcome [3] | outcome [4] | outcome [5] | Potency [6] | outcome [7] | Potency [8] | Potency [9] | outcome [10] | outcome [11] | Potency [12] | outcome [13] | outcome [14] | Potency [15] | Potency [17] | Potency [18] | Potency [19]
active: Potency [16] 27.4 µM
